Most compounds without a hit are left out; they make up all but 2.4% or so of the library.
Cruzain noTriton = blocks cruzain activity in detergent-free assay | purified cruzain, Z-FR-AMC fluorescence, no detergent | Potency, µM, for inactives: max response, negative = inhibition, hits mostly inhibitors | 2.3% of 200,000 active;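 note: plate controls were enzyme without inhibitor for no effect and buffer without enzyme for full effect; nearly all actives have a fitted effect of over 40% in size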
Target sequence (P25779 123-467 limits assumed): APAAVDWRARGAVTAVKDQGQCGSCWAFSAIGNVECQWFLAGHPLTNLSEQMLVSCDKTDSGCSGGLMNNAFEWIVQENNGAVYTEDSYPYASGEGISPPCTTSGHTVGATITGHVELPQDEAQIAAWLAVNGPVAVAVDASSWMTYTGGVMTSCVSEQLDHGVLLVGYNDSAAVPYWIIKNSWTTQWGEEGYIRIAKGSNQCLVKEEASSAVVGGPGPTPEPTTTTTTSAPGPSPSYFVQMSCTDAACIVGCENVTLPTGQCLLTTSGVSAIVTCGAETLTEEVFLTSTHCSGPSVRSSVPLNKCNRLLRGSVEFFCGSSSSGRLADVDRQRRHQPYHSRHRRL
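Purified cruzain at 1.5 nM, pre-incubated 15 min with compound at room temperature in 100 mM sodium acetate pH 5.5, 5 mM DTT, 0.00005% Triton X-100. Reaction started with 2 uM Z-FR-AMC; AMC fluorescence increase over 60 s gives rate.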
Cruzain inh Det = cruzain (T. cruzi) inhibition with detergent; P25779; purified cruzain, Z-FR-AMC fluorescence, 0.01% Triton; Potency, µM, for the others: max response, negative = inhibition, hits mostly inhibitors; 0.43% of 200,000 active; AID 1478;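 note: plate controls were neutral wells for no effect and buffer without enzyme for full effect; nearly all actives have a fitted effect of over 40% in size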
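Read-out: AMC fluorescence (360 nm excitation, 450 nm emission), four reads over 2 min, first-to-third difference used. Conditions: cruzain 1.5 nM, Z-FR-AMC 2 uM, pH 5.5 acetate, 5 mM DTT, 0.01% Triton X-100.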
* hit, by the source's call; u = inconclusive. Calls come from the whole dose curve; as a rule, active = well fitted curve in the direction sought with a large enough effect; inconclusive = small, poorly fitted or top-dose-only effect, or another doubt; inactive = no such curve, though single readings can be large; an effect the other way counts as inactive or inconclusive. Potency is the fitted concentration of half-maximal effect.

SMILES	Cruzain noTriton	Cruzain inh Det
Cc1cn2c(=O)cc(COC(=O)c3cccc(NC(=O)c4ccc(C(C)(C)C)cc4)c3)nc2s1	-3%	0%
O=C1OCCN1C(=O)[C@H]1[C@H](c2ccc([N+](=O)[O-])cc2)C(c2ccc(F)cc2)=NN1c1ccc(Br)cc1	8.9µM*	2%
O=C(NCc1ccc(Cl)cc1)C1CCN(S(=O)(=O)c2cc([N+](=O)[O-])ccc2Cl)CC1	1%	-2%
O=[N+]([O-])c1cc2c(cc1/C=N/Nc1nc(N3CCCC3)nc(N3CCCC3)n1)OCO2	14%	-12%
CCOc1ccc(-n2c(SCC(=O)Nc3cc(OC)c([N+](=O)[O-])cc3C)nc3ccccc32)cc1	7.9µM*	-2%
Cc1ccc(C(=O)N2c3nc(-c4ccco4)nn3C3(CCCCC3)[C@@H]3CCCC[C@@H]32)cc1	2%	-5%
COc1ccc(-c2csc(N3C(=N)SCC3=O)n2)cc1	u	3%
Cc1ccccc1N=Nc1ccc(O)c2ncccc12	20µM*	0%
COc1cccc(CNC(=O)CCc2nnc3n(C)c(=O)c4sccc4n23)c1	-12%	-1%
COc1ccc(NC(=O)CSc2nc(O)cc(=O)n2C)cc1	16µM*	-25%
Cn1c(C(=O)NCc2ccc3c(c2)OCO3)cc2sccc21	-13%	-3%
C=CCOC(=O)N[C@H](/C(C(=O)OC)=C(\C)NCc1ccccc1)c1cccc(F)c1	-8%	4%
COc1ccc(CNC(=O)Cn2c(=O)n3nc(-c4cccc(F)c4)nc3c3ccccc32)cc1OC	1%	-1%
COc1ccc(OC)c(-c2noc(CSc3nnc(Cc4ccccc4)n3-c3cccc(C)c3)n2)c1	28%	-8%
CCOC(=O)c1[nH]c(C)c(CCC(=O)N2CCN(c3ccc(OC)cc3)CC2)c1C	-4%	4%
Cc1cc(C(=O)Nc2cccc(F)c2)c2c(C)nn(-c3cccc(Cl)c3C)c2n1	3%	-3%
COc1ccc(N(CC(=O)Nc2cc(OC)cc(OC)c2)S(=O)(=O)c2c(C)noc2C)cc1	4%	-5%
NS(=O)(=O)c1ccc(NC(=O)N2c3ccccc3Sc3ccccc32)cc1	1%	-2%
Cc1ccccc1NC(=O)Cn1c(=O)n(CCC(=O)NCc2ccc3c(c2)OCO3)c(=O)c2sccc21	-9%	-3%
COc1ccccc1CNC(=O)C1CCN(S(=O)(=O)c2c(C)noc2/C=C/c2c(C)cc(C)cc2C)CC1	5%	-3%
O=C(Nc1c(C(=O)N2CCN(c3ccccc3)CC2)oc2ccccc12)c1ccccc1F	-14%	-3%
COc1ccc(-c2cc(C(=O)Nc3sc4c(c3C#N)CCCC4)c3ccccc3n2)cc1	7.9µM*	-5%
COc1cc(OC)c(OC)cc1/C=C/C(=O)c1ccc(NS(=O)(=O)c2ccc(C)cc2)cc1	20µM*	-4%
Cc1ccc(NC(=O)CSc2nnnn2-c2ccc3c(c2)OCO3)cc1C	25µM*	4%
Cc1nc(NC(=O)c2ccco2)sc1-c1csc(Nc2ccc(Cl)cc2)n1	13µM*	-2%
SMILES	Cruzain noTriton	Cruzain inh Det
COc1ccc(-c2noc(CNS(=O)(=O)c3ccc(Br)cc3)n2)cc1OC	-5%	-7%
Cc1ccccc1Cn1c(CCCNC(=O)C2CCCCC2)nc2ccccc21	-6%	-8%
COc1ccc(-c2cc(-c3ccccc3)c(C#N)c(SCC(=O)Nc3ncc(C)s3)n2)cc1	u	-3%
O=C(c1cc(C(F)(F)F)cc(C(F)(F)F)c1)N1CCC2(CCCN(c3ccccc3)C2)CC1	-4%	-5%
O=C(Nc1ccccc1)/C(=C/c1ccccc1)c1ccccc1	13µM*	-3%
O=C(Nc1ccc2oc(-c3ccc4ccccc4c3)nc2c1)c1ccc(Cl)c(Cl)c1	-3%	0%
CCn1nnc2cc(C(=O)Nc3ccc(Cl)cc3C)ccc21	-7%	7%
Cc1cccc(C(=O)Nc2c(-c3ccc(F)cc3)nc3ccccn23)c1	3%	-3%
N#C/C(=C/c1ccc(Cl)cc1)c1nc(-c2ccc(Br)cc2)cs1	-9%	-2%
O=C(NCC#CCOCc1ccccc1)c1ccccc1	13µM*	11µM*
CC(C)c1cnc2c(c1SCC(=O)Nc1cccc([N+](=O)[O-])c1)c(=O)n(C)c(=O)n2C	13%	-6%
O=C(Nc1ccc(F)cc1)C(c1ccccc1)N1CCN(S(=O)(=O)c2ccc3ccccc3c2)CC1 (configuration not stated)	u	-2%
Cc1ccc(-c2csc(NC(=O)c3ccc(S(=O)(=O)N4CCc5ccccc54)cc3)n2)cc1	5µM*	1%
CN(C)c1cccc2c(C=C(C#N)C#N)ccc(N(C)C)c12	20µM*	20µM*
CSc1ccc(C(=S)N2CCN(C)CC2)cc1	11%	3%
COc1cccc(/C=C/c2nc(C#N)c(N3CCCCCC3)o2)c1	29%	-8%
COc1ccc(/C=C2\CCCC3C2=NC(=S)NC3c2ccc(OC)cc2)cc1 (configuration not stated)	25µM*	-5%
COC(=O)c1sccc1NC(=O)/C=C/c1ccc(Cl)cc1	3%	-2%
CC(C)(C)OC(=O)N1CCC(c2c(C(=O)N3CCN(c4ccccn4)CC3)cnn2-c2ccc(F)cc2)CC1	-11%	0%
O=C(O)c1nc(-c2ccccc2)n(-c2ccc(Cl)cc2)n1	-5%	6%
Cc1cccc(C(=O)N/N=C/c2ccncc2)c1	4%	0%
COc1cc(-c2ccc(NC(=O)c3ccc(C)cc3)c(OC)c2)ccc1NC(=O)c1ccc(C)cc1	-30%	-1%
FC(F)(F)c1cccc(-c2ccc(-c3csnn3)o2)c1	-2%	-7%
COc1cc(NC(=O)CN2C(=O)NC(C)(c3ccc4ccccc4c3)C2=O)c(C)cc1[N+](=O)[O-] (configuration not stated)	20µM*	-8%
CCCc1ccc(S(=O)(=O)N2CCC(Oc3ccc(-n4cnnn4)cc3)CC2)cc1	-1%	1%
SMILES	Cruzain noTriton	Cruzain inh Det
CC1CCN(c2oc(Cc3cccc4ccccc34)nc2C#N)CC1	-3%	2%
COc1cc2c(=O)c(S(=O)(=O)c3ccc(F)cc3)cn(Cc3ccc(Cl)cc3)c2cc1OC	6%	-5%
CN1CCN(c2ncc3nc(-c4ccccc4)c(=O)n(C4CC4)c3n2)CC1	25µM*	32µM*
Oc1ccc([C@@H]2CNCCc3c2cc(O)c(O)c3Cl)cc1	0%	0%
CS(=O)(=O)N1CCN(c2ccccc2NC(=O)c2ccc(-c3ccc(Cl)cc3Cl)o2)CC1	3.2µM*	-2%
O=C1OCCN1C(=O)[C@H]1[C@H](c2ccc(F)cc2)C(c2cccc(Cl)c2)=NN1c1ccc(Br)cc1	16µM*	-2%
COc1ccc(/C=N/NC(=O)c2nn(-c3ccc(Cl)cc3)c(=O)c3c(N)scc23)cc1	13µM*	-6%
CCc1ccccc1NC(=O)CSc1ncc2c(n1)-c1ccccc1N(Cc1ccc(C)cc1)S2(=O)=O	0%	2%
O=S(=O)(NCc1nc2cccnc2n1Cc1ccccc1Cl)c1ccc2c(c1)CCCC2	-2%	-6%
COc1ccc2c(c1)sc1ncc(C(=O)NCc3cccc(Cl)c3)c(=O)n12	1%	1%
Cc1ccc(-c2csc3nnc(SCC(=O)N4CCN(Cc5ccccc5)CC4)n23)cc1	20µM*	-6%

High-throughput results (PubChem)
